The results in this text go back to PubChem BioAssay (NCATS).

A short description of test [1]: Quantitative High-Throughput drug screen in 47 multiple myeloma cell lines against the NCATS MIPE library collection: LP1_DSMZ cell viability assay (AID 1918982). Further: nearly all actives have a fitted effect of over 35% in size. In a few lines: (§1)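 Plated at 500 cells per well, myeloma lines received MIPE 4.0 compounds by pin tool. Following 48 h culture at 37 °C, CellTiter-Glo luminescence gave viability relative to DMSO and media-only controls.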

The nature of test [2]: Quantitative High-Throughput drug screen in 47 multiple myeloma cell lines against the NCATS MIPE library collection: OPM1_PLB cell viability assay (AID 1918989). Further: nearly all actives have a fitted effect of over 40% in size. In a few lines:
as §1

The nature of test [3]: Quantitative High-Throughput drug screen in 47 multiple myeloma cell lines against the NCATS MIPE library collection: XG6_PLB cell viability assay (AID 1919865). Further: nearly all actives have a fitted effect of over 40% in size. In a few lines:
as §1

Test [4] can be described thus: Quantitative High-Throughput drug screen in 47 multiple myeloma cell lines against the NCATS MIPE library collection: XG1_PLB cell viability assay (AID 1919866). Further: nearly all actives have a fitted effect of over 35% in size. Put shortly: as §1
Test [5] can be described thus: Quantitative High-Throughput drug screen in 47 multiple myeloma cell lines against the NCATS MIPE library collection: PE2_PLB cell viability assay (AID 1919869). Further: nearly all actives have a fitted effect of over 35% in size. Put shortly: as §1
Test [6] is described as follows: Quantitative High-Throughput drug screen in 47 multiple myeloma cell lines against the NCATS MIPE library collection: PCM6_Riken cell viability assay (AID 1919870). Further: nearly all actives have a fitted effect of over 30% in size. In a few lines:
as §1

Test [7] can be described thus: Quantitative High-Throughput drug screen in 47 multiple myeloma cell lines against the NCATS MIPE library collection: RPMI8226_ATCC cell viability assay (AID 1919871). Further: nearly all actives have a fitted effect of over 30% in size. In a few lines: as §1
A short description of test [8]: Quantitative High-Throughput drug screen in 47 multiple myeloma cell lines against the NCATS MIPE library collection: OPM2_DSMZ cell viability assay (AID 1919872). Further: nearly all actives have a fitted effect of over 30% in size. Put shortly: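 Viability readout: CellTiter-Glo luminescence following 5 min room-temperature incubation with reagent. Prior exposure: 48 h, 37C, humidified 5% CO2, 500 cells per well.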
Test [9] can be described thus: Quantitative High-Throughput drug screen in 47 multiple myeloma cell lines against the NCATS MIPE library collection: KMS11_JCRBsus cell viability assay (AID 1919873). Further: nearly all actives have a fitted effect of over 50% in size. In a few lines: as §1
Test [10] can be described thus: Quantitative High-Throughput drug screen in 47 multiple myeloma cell lines against the NCATS MIPE library collection: L363_DSMZ cell viability assay (AID 1918984). Further: nearly all actives have a fitted effect of over 40% in size. In a few lines: as §1
Test [11] is described as follows: Quantitative High-Throughput drug screen in 47 multiple myeloma cell lines against the NCATS MIPE library collection: KMS34_JCRB cell viability assay (AID 1918985). Further: nearly all actives have a fitted effect of over 40% in size. In a few lines:
as §1

Test [12] can be described thus: Quantitative High-Throughput drug screen in 47 multiple myeloma cell lines against the NCATS MIPE library collection: U266_ATCC cell viability assay (AID 1919864). Further: nearly all actives have a fitted effect of over 35% in size. Put shortly:
as §1

The nature of test [13]: Quantitative High-Throughput drug screen in 47 multiple myeloma cell lines against the NCATS MIPE library collection: KMS28BM_JCRB cell viability assay (AID 1919874). Further: nearly all actives have a fitted effect of over 35% in size. In a few lines: as §1
Test [14] can be described thus: Quantitative High-Throughput drug screen in 47 multiple myeloma cell lines against the NCATS MIPE library collection: KMS28PE_JCRB cell viability assay (AID 1918983). Further: nearly all actives have a fitted effect of over 35% in size. Put shortly:
as §1

A short description of test [15]: Quantitative High-Throughput drug screen in 47 multiple myeloma cell lines against the NCATS MIPE library collection: OCIMY5_PLB cell viability assay (AID 1918988). Further: nearly all actives have a fitted effect of over 65% in size. Put shortly: as §1
Test [16] in a line: Quantitative High-Throughput drug screen in 47 multiple myeloma cell lines against the NCATS MIPE library collection: VP6_DJ cell viability assay (AID 1919867). Further: nearly all actives have a fitted effect of over 40% in size. In a few lines:
as §1

The nature of test [17]: Quantitative High-Throughput drug screen in 47 multiple myeloma cell lines against the NCATS MIPE library collection: UTMC2_PLB cell viability assay (AID 1919868). Further: nearly all actives have a fitted effect of over 55% in size. In a few lines:
as §1

Test [18] is described as follows: Quantitative High-Throughput drug screen in 47 multiple myeloma cell lines against the NCATS MIPE library collection: OCIMY7_PLB cell viability assay (AID 1918987). Further: nearly all actives have a fitted effect of over 65% in size. Put shortly: as §1
Test [19] in a line: Quantitative High-Throughput drug screen in 47 multiple myeloma cell lines against the NCATS MIPE library collection: SKMM1_PLB cell viability assay (AID 1919863). Further: nearly all actives have a fitted effect of over 35% in size. On viability: series mostly up to about 46 µM. The conditions noted are these: SKMM1 myeloma viability, CellTiter-Glo ATP, 48 h; viability: stronger effect = lower value. Put shortly:
as §1

Records with an inconclusive call do not appear. Values without a mark were called inactive. The source made the active and inactive calls. The call rests on the fitted dose curve; in most records, active means well fitted cell-killing curve with a large enough effect; inconclusive means small, poorly fitted or top-dose-only effect, or effect the other way; inactive means no such curve, though single readings can be large or run the other way.
Potency means the concentration at half of the fitted maximal effect.

Turning to `Cn1nnc2c(C(N)=O)ncn2c1=O`, the Potency entry in test [1], in test [2], in [3], in test [4], in test [5] and in [6] was “inactive” in each case. The Potency entry in test [7], in [8] and in test [9] was “inactive” each time.
As for `C#CCN[C@@H]1CCc2ccccc21`, the Potency entry in test [1], in test [10], in test [11], in [2], in [12] and in test [4] was “inactive” in each case. Further, the Potency entry in [5], in test [8], in test [9] and in test [13] was “inactive” in each case. Further, in [7], the Potency was 9.35 µM (active).
Turning to `Nc1nc(N)c2nc(CNc3ccc(C(=O)NC(CCC(=O)O)C(=O)O)cc3)cnc2n1` (centres undefined), the Potency in test [1] was 0.0296 µM (active); in [12] it was 0.148 µM (active); in test [4], 0.0332 µM (active); in test [9] it was 0.0526 µM (active); in test [13], 0.0296 µM (active). For the same molecule, in test [14], the Potency entry is “inactive”.
With `Cc1noc(NS(=O)(=O)c2ccc(N)cc2)c1C`, the Potency result in test [1], in test [14], in test [15], in test [2], in [3] and in test [4] was “inactive” throughout. Also, the Potency result in test [5], in test [7], in [8], in [9] and in test [13] was “inactive” in each case.
Take `OC(Cn1cncn1)(Cn1cncn1)c1ccc(F)cc1F`: the Potency result in test [1], in [14], in test [15], in test [2], in [3] and in [4] was “inactive” in each case. The Potency result in test [16], in test [17], in [5], in [9] and in test [13] was “inactive” each time. Further, the Potency in test [7] was 5.26 µM (active).
For the molecule `CC(C)OC(=O)OCOP(=O)(CO[C@H](C)Cn1cnc2c(N)ncnc21)OCOC(=O)OC(C)C`, the Potency result in test [1], in test [2], in test [8] and in test [9] was “inactive” each time. Besides, the Potency in test [15] was 3.72 µM (active); in [12], 16.6 µM (active); in [13], 14.8 µM (active).
With `CNS(=O)(=O)Cc1ccc2[nH]cc(CCN(C)C)c2c1`, the Potency entry in test [1], in [11], in [18], in [15], in [2] and in test [3] was “inactive” throughout. Besides, the Potency entry in [4], in test [6], in test [7], in test [8], in [9] and in test [13] was “inactive” in each case. The viability in test [19] is 112%. The Potency in test [5] is 14.8 µM (active).
Consider `NC(=O)N1c2ccccc2CC(=O)c2ccccc21`, for which the Potency entry in test [1], in test [10], in test [11], in test [2], in test [3] and in [4] was “inactive” each time. Further, the Potency entry in [16], in [5], in [6], in test [7] and in test [8] was “inactive” throughout. In addition, in test [19], the viability was 118%.
`COc1cc2ncnc(Nc3cccc(Cl)c3)c2cc1OC`: the Potency entry in test [1], in test [17] and in test [8] was “inactive” throughout. Moreover, the Potency is 26.4 µM (active) in test [14]; 0.264 µM (active) in test [15]; 20.9 µM (active) in test [2]; 0.132 µM (active) in test [12]; 18.7 µM (active) in test [9].
As to `Cc1ncc([N+](=O)[O-])n1CCO`, the Potency entry in test [1], in test [14], in [15], in test [2], in [3] and in [4] was “inactive” throughout. The Potency entry in test [16], in test [6], in [8] and in [13] was “inactive” throughout.
Consider `CCOC(=O)[C@H](CCc1ccccc1)N[C@H]1CS[C@H](c2cccs2)CN(CC(=O)O)C1=O`, for which the Potency in [14] was 18.7 µM (active); in [10], 0.662 µM (active); in [11], 10.5 µM (active); in test [15], 16.6 µM (active); in [2], 5.9 µM (active); in test [19] it was 14.8 µM (active). The Potency is 5.9 µM (active) in test [12]; 2.35 µM (active) in test [3]; 0.935 µM (active) in test [4]; 0.296 µM (active) in test [16]; 11.8 µM (active) in test [17]; 16.6 µM (active) in test [7]. In addition, the Potency is 1.66 µM (active) in test [9] and 0.59 µM (active) in [13].
For `CC1=C(C(=O)O)N2C(=O)[C@@H](NC(=O)C(N)c3ccccc3)[C@H]2SC1` (some centres undefined), the Potency result in test [1], in test [14], in test [2], in test [3], in test [16] and in [17] was “inactive” each time. The Potency result in test [5], in test [8], in test [9] and in test [13] was “inactive” each time. Besides, the viability in test [19] is 130%.
Take `CC1=CC(=O)c2ccccc2C1=O`: the Potency in test [1] is 23.5 µM (active); in [18] it was 33.2 µM (active); in test [15], 16.6 µM (active); in test [2], 23.5 µM (active); in test [19] it was 16.6 µM (active); in [12] it was 18.7 µM (active). Also, the Potency in test [3] was 14.8 µM (active); in test [4], 23.5 µM (active); in test [16], 16.6 µM (active); in test [5] it was 4.18 µM (active); in test [8] it was 20.9 µM (active); in test [9], 18.7 µM (active).
On to `O=S(=O)(c1cccc2cnccc12)N1CCCNCC1`, for which the Potency result in test [1], in test [12], in test [7], in test [8] and in [9] was “inactive” in each case. The Potency in test [14] was 18.7 µM (active); in [3], 20.9 µM (active); in test [16] it was 18.7 µM (active); in test [6], 16.6 µM (active). Besides, the viability in test [19] is 125%.
Consider `CNC1CCCN(c2c(F)cc3c(=O)c(C(=O)O)cn(C4CC4)c3c2OC)C1` (centres undefined), for which the Potency result in test [1], in test [14], in test [3], in test [4], in test [5] and in [6] was “inactive” throughout. Moreover, the Potency entry in test [7] is “inactive”. Further, the Potency in test [18] was 1.32 µM (active); in [2], 5.9 µM (active); in test [9] it was 9.35 µM (active). For the same molecule, the viability in test [19] is 118%.
`O=c1cc(O)c(Cl)c[nH]1`: the Potency entry in test [1], in [11], in test [2], in test [5] and in test [7] was “inactive” in each case. The Potency is 2.35 µM (active) in [10], 1.87 µM (active) in [3], 3.72 µM (active) in [4] and 0.132 µM (active) in test [16].
With `COc1cc([C@@H]2c3cc4c(cc3[C@H](O)[C@H]3COC(=O)[C@H]23)OCO4)cc(OC)c1OC`, the Potency result in test [1], in test [10], in test [11], in test [18], in test [2] and in test [3] was “inactive” in each case. In addition, the Potency result in test [4], in test [17], in test [5], in test [6], in [8] and in [9] was “inactive” throughout. Also, in [19], the viability was 65.8%.
With `NCCCC(O)(P(=O)(O)O)P(=O)(O)O`, the Potency result in [1], in test [14], in test [2], in test [4], in test [5] and in [7] was “inactive” in each case. Besides, the Potency entry in test [8] is “inactive”. Also, the viability in [19] was 137%. The Potency in [13] was 14.8 µM (active).
